From PubChem BioAssay
An excerpt weighted towards active compounds, which were near 17% of everything screened.
DT40 TDP1 CPT – qHTS for Inhibitors of human tyrosyl-DNA phosphodiesterase 1 (TDP1): qHTS in cells in presence of CPT; hit rate 12% among 420,000; chicken DT40 Tdp1-/-;hTDP1 cells + 20 nM CPT, ATP luminescence, 48 h; Potency, µM (top dose mostly 46.2 µM), usual class: inhibitors; AID 686979, 2013; also: nearly all actives have a fitted effect of over 55% in size
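Chicken DT40 Tdp1-/- cells stably complemented with human TDP1 were seeded at 400 cells/well in medium containing 20 nM camptothecin, exposed to pin-transferred compounds, and grown at 37 °C for at least 48 hr. Viability was read as ATP luminescence.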
HepG2 viability – qHTS for Inhibitors of TGF-b: Cytotox Counterscreen | HepG2 CAGA-GFP viability, ATP luminescence, 18 h | Potency, µM (doses to about 46.1 µM), most hits filed as cytotoxic | hit rate 0.76% among 410,000 | AID 588856, 2011
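HepG2 CAGA-GFP cells (1000/well, DMEM with 1% FBS) received compound, then TGF-beta at 500 pg/mL final, and were incubated 18 hours at 37 degrees C. Viability was read by CellTiter-Glo luminescence. Media-only wells were set as complete cell-killing and DMSO as no toxicity.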
TDP1 cell noCPT – qHTS for Inhibitors of human tyrosyl-DNA phosphodiesterase 1 (TDP1): qHTS in cells in absence of CPT. DT40 Tdp1-/- hTDP1 cells, no CPT, ATP luminescence, 48 h. Potency, µM (highest dose often 46.2 µM), most hits filed as inhibitors. hit rate 15% among 420,000; also: nearly all actives have a fitted effect of over 55% in size
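Chicken DT40 Tdp1-/- cells complemented with human TDP1, screened without camptothecin (DMSO vehicle only), 400 cells/well. Compounds pin-transferred, cells incubated at 37 °C for at least 48 hr. Growth read as ATP-dependent luminescence (CellTiter-Glo, 30 min at RT).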
TGFb inhibitor – qHTS for Inhibitors of TGF-b; HepG2 CAGA-GFP TGF-b/SMAD3 reporter, GFP fluorescence, 18 h; TGF-beta stimulated, 500 pg/mL final; hit rate 1.2% among 410,000; Potency, µM (top dose mostly 46.1 µM), most hits filed as inhibitors; also: nearly all actives have a fitted effect of over 65% in size
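First, reporter cells (HEPG2 CAGA-GFP) rested 2 h at 37 degrees C. Next, compounds were pinned in and TGF-beta added to 500 pg/mL final. After 18 h, GFP was imaged per cell and summed per well.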
HT1080 IDH1KD tx – qHTS for induction of synthetic lethality in tumor cells producing 2HG: qHTS for the HT-1080-IDH1KD cell line; Potency, µM (doses to about 46.1 µM), usual class: cytotoxic; AID 686971, 2013; hit rate 2% among 360,000; HT-1080 IDH1 knockdown viability, ATP luminescence, 48 h
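Using the IDH1-knockdown HT-1080 line run in the same batch and compound series as the NT line, viability after 48 h at 37 °C was determined by CellTiter-Glo luminescence and expressed as % activity.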
HT1080-NT tox – qHTS for induction of synthetic lethality in tumor cells producing 2HG: qHTS for the HT-1080-NT fibrosarcoma cell line; HT-1080-NT fibrosarcoma viability, CellTiter-Glo ATP luminescence, 48 h; Potency, µM (titrated, usually from 46.1 µM), most hits filed as cytotoxic; hit rate 1.6% among 360,000; AID 686970, 2013;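 also: NT is the 2HG producing partner of a matched IDH1 knockdown line; nearly all actives have a fitted effect of over 55% in size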
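Fibrosarcoma NT cells, 750 per well in 5% FBS RPMI, were exposed to compound for 48 hours. Viability: CellTiter-Glo luminescence.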
Numbers stand for hits; ! = not confirmed by another sample. Calls follow the shape of the dose curve; as a rule, active = well fitted curve in the direction sought with a large enough effect; inconclusive = small, poorly fitted or top-dose-only effect, or another doubt; inactive = no such curve, though single readings can be large; an effect the other way counts as inactive or inconclusive.

CCN(CC)c1ccc(CNCCc2ccccc2F)cc1 was read as DT40 TDP1 CPT inconclusive, HepG2 viability inactive, TDP1 cell noCPT 16.4µM, TGFb inhibitor inactive, HT1080 IDH1KD tx 18.4µM and HT1080-NT tox 16.4µM.
For CC[C@H](CO)Nc1nc(NCc2ccccc2)c2ncn(C(C)C)c2n1 the results were DT40 TDP1 CPT 25µM and TDP1 cell noCPT 22µM!.
Screening O=C(Nc1ccccc1)C1CC(=O)N(C2CCCCC2)C1 (configuration not stated) returned DT40 TDP1 CPT inactive, HepG2 viability inactive, TDP1 cell noCPT inactive, TGFb inhibitor inconclusive, HT1080 IDH1KD tx inactive and HT1080-NT tox inactive.
For CCOC(=O)C(O)(c1ccc(N(CC)S(=O)(=O)c2ccc(C)cc2)cc1)C(F)(F)F (configuration not stated) the results were DT40 TDP1 CPT inactive, HepG2 viability inactive, TDP1 cell noCPT inconclusive, TGFb inhibitor inactive, HT1080 IDH1KD tx inactive and HT1080-NT tox inactive.
CC(C)[C@]12O[C@H]1[C@@H]1O[C@]13[C@]1(O[C@H]1C[C@H]1C4=C(CC[C@@]13C)C(=O)OC4)[C@@H]2O was read as DT40 TDP1 CPT 0.12µM and TDP1 cell noCPT 0.15µM.
`O=C(CN1CCN(S(=O)(=O)c2cc(Br)ccc2Br)CC1)NCc1ccccc1Cl` gave DT40 TDP1 CPT inconclusive, HepG2 viability inactive, TDP1 cell noCPT inconclusive, TGFb inhibitor inconclusive, HT1080 IDH1KD tx inactive and HT1080-NT tox inactive.
Screening CC(C)(C)c1ccc(O)cc1 returned DT40 TDP1 CPT inactive and TDP1 cell noCPT inactive.
`O=C(Cn1c(=O)oc2ccccc21)N(Cc1ccccc1)C1CCS(=O)(=O)C1` (configuration not stated) gave DT40 TDP1 CPT 23µM, HepG2 viability inactive, TDP1 cell noCPT inconclusive, TGFb inhibitor inactive, HT1080 IDH1KD tx inactive and HT1080-NT tox inactive.
Screening Cc1ccc(-c2cc(-c3ccc(C)cc3)[n+](-c3ccc(C(=O)O)cc3)c(-c3ccc(C)cc3)c2)cc1 returned DT40 TDP1 CPT inactive, HepG2 viability inactive, TDP1 cell noCPT inactive, TGFb inhibitor inactive, HT1080 IDH1KD tx inactive and HT1080-NT tox inconclusive.
Screening COc1cc(C(=O)OC2C[C@H]3CC[C@@H](C2)N3C)ccc1O (some centres not stated) returned DT40 TDP1 CPT inactive, HepG2 viability inactive, TDP1 cell noCPT inactive, TGFb inhibitor inactive, HT1080 IDH1KD tx inactive and HT1080-NT tox inactive.
For N#CC1=C(N)C(C#N)(C#N)C(c2ccncc2)C2CN(C(=O)OCc3ccccc3)CC=C12 (configuration not stated) the results were DT40 TDP1 CPT 21µM, HepG2 viability inactive, TDP1 cell noCPT 16µM, TGFb inhibitor inconclusive, HT1080 IDH1KD tx 21µM and HT1080-NT tox inconclusive.
`COC(=O)[C@@H]1[C@H]2CC[C@@H](C[C@H]1OC(=O)c1ccccc1)N2C` gave DT40 TDP1 CPT inactive and TDP1 cell noCPT inactive.
Screening COC(=O)C1=C(c2cccc(OC)c2OC)C[C@@H]2CC[C@H]1N2C(=O)N1CCC(C)CC1 returned DT40 TDP1 CPT inconclusive, HepG2 viability inactive, TDP1 cell noCPT 13µM, TGFb inhibitor inactive, HT1080 IDH1KD tx inactive and HT1080-NT tox inactive.
O=P(Oc1ccc(-c2ccccc2)cc1)(N1CC1)N1CC1 was read as DT40 TDP1 CPT 2.1µM, HepG2 viability inactive, TDP1 cell noCPT 9.2µM, TGFb inhibitor inactive, HT1080 IDH1KD tx inactive and HT1080-NT tox inactive.
For COc1cc2c(cc1OC)-c1c(OC)c(OC)c(CO)c3c1C(C2)N(C)CC3 (configuration not stated) the results were DT40 TDP1 CPT inactive and TDP1 cell noCPT inactive.
For CCN(CCO)c1ccc(N=Cc2c(O)n(C)c(=S)[nH]c2=O)cc1 the results were DT40 TDP1 CPT 12µM, HepG2 viability inactive, TDP1 cell noCPT 10µM, TGFb inhibitor inactive, HT1080 IDH1KD tx inactive and HT1080-NT tox inactive.
Screening CC(Oc1ccc(Cl)cc1Cl)C(=O)Nc1ccc(S(=O)(=O)Nc2cnc3ccccc3n2)cc1 (configuration not stated) returned DT40 TDP1 CPT inconclusive, HepG2 viability inactive, TDP1 cell noCPT 25.9µM, TGFb inhibitor inconclusive, HT1080 IDH1KD tx inactive and HT1080-NT tox inactive.
For COC(=O)C1=C(c2cccc(OC)c2OC)C[C@@H]2CC[C@H]1N2C(=O)NC1CC1 the results were DT40 TDP1 CPT inactive, HepG2 viability inactive, TGFb inhibitor inactive, HT1080 IDH1KD tx inactive and HT1080-NT tox inactive.
Screening CCOc1cc2c(cc1OCC)-n1cccc1C(c1cccc(F)c1F)NC2 (configuration not stated) returned DT40 TDP1 CPT inconclusive, HepG2 viability inactive, TDP1 cell noCPT 23µM, TGFb inhibitor inactive, HT1080 IDH1KD tx inactive and HT1080-NT tox inactive.
`Fc1cccc(C2NCCc3[nH]cnc32)c1` (configuration not stated) gave DT40 TDP1 CPT inactive, HepG2 viability inactive, TDP1 cell noCPT inactive, TGFb inhibitor inactive, HT1080 IDH1KD tx inactive and HT1080-NT tox inactive.
For O=C(c1cc(-c2ccc(Cl)cc2)n[nH]1)N1CCN(S(=O)(=O)c2ccc(Br)s2)CC1 the results were DT40 TDP1 CPT inconclusive, HepG2 viability inactive, TDP1 cell noCPT 14.6µM and TGFb inhibitor inactive.
CC(Cl)(Cl)/C(=N/P(=S)(N1CCOCC1)N1CCOCC1)N1CCOCC1 was read as DT40 TDP1 CPT inactive, HepG2 viability inactive, TDP1 cell noCPT inactive, TGFb inhibitor inactive, HT1080 IDH1KD tx inactive and HT1080-NT tox inactive.
`O=C(NCc1ccc(Cl)cc1)C1CCCN(C(=O)c2cnn(-c3ccc(F)cc3)c2-n2cccc2)C1` (configuration not stated) gave DT40 TDP1 CPT 8.2µM, HepG2 viability inactive, TDP1 cell noCPT 5.8µM and TGFb inhibitor inactive.
C[C@H]1[C@@H](OS(=O)(=O)O)C[C@@H]2C[C@H]([C@@H](O)c3cc(=O)[nH]c(=O)[nH]3)NC3=NC[C@H]1N32 was read as DT40 TDP1 CPT 2.31µM, HepG2 viability inactive, TDP1 cell noCPT 3.66µM, TGFb inhibitor 2.51µM and HT1080-NT tox 2.06µM.
